# Only some compounds are listed: those with a hit (about 21% of all), similar ones and a draw of the others.
# Shiga toxin inh: inhibitors of Shiga toxin in Vero cells; Vero cells, Shiga toxin protein synthesis inhibition reporter; inhibition, % at 38.7 µM; actives 9.2% (n = 290,000); in the data active = inhibition mostly above about 28%, no sharp cut-off; inactive = mostly below about 43%; also: 0% is about no effect
# HCV inhibitor: inhibitors of hepatitis C virus infection | Potency, µM (top dose mostly 41.8 µM), without a hit: at the highest dose activity change, negative = inhibition, hits mostly inhibitors | Huh7.5.1 HCVcc-Cre infection, luciferase reporter, 44 h | actives 3.4% (n = 340,000); also: potency is read from the fitted curve at half-maximal effect; % is scaled to controls: 0 for no effect and ±100 for the full control effect
#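 Antiviral activity was scored by luciferase reporter output from cells infected with HCVcc-Cre (~0.5 moi) in presence of compound, 44 h infection period, cells seeded 1,000/well 4 h prior.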
# HCMV antiviral: human cytomegalovirus inhibition | HFF cells, HCMV-luciferase reporter, 72 h; stronger effect = lower value | activity change, negative = inhibition, % at 57.5 µM | actives 4.5% (n = 410,000); in the data active = activity change below about -60%; inconclusive = no clear call, values can overlap the other calls; inactive = above about -39%; also: % is scaled to controls: 0 for no effect and ±100 for the full control effect
#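 Screen run at 2 compound doses on HFFs infected with reporter HCMV, MOI 1 PFU/cell. Luciferase activity from cell lysates at 72 h post infection gave inhibition relative to buffer-only and Salinomycin wells.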
# Pf growth 48h: inhibits P. falciparum growth in the first generation, 48 h. Potency, µM (highest dose often 28.7 µM), without a hit: top-dose activity change, negative = inhibition, actives largely listed as inhibitors. actives 5.9% (n = 310,000). P. falciparum luciferase growth in erythrocytes, 48 h. AID 504832; also: potency is read from the fitted curve at half-maximal effect; % is scaled to controls: 0 for no effect and ±100 for the full control effect
#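 Luminescence readout; reporter = integrated firefly luciferase in P. falciparum. RBC culture at 2% hematocrit, 0.1% parasitemia final, 37 C/5% CO2; decreased signal taken as growth inhibition.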
# Pf growth 96h: P. falciparum growth inhibition at 96 hours. actives 6.9% (n = 320,000). AID 504834. Potency, µM (doses to about 28.7 µM), without a hit: top-dose activity change, negative = inhibition, most hits filed as inhibitors. P. falciparum luciferase reporter growth, 96 h; also: potency is read from the fitted curve at half-maximal effect; % is scaled to controls: 0 for no effect and ±100 for the full control effect
#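 Compounds incubated with erythrocytes infected by luciferase-expressing P. falciparum (2% hematocrit, 0.05% parasitemia final) for 96 hours, 37 C in 5% CO2. Growth inhibition scored as decreased luciferase luminescence.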
# Cycloheximide cs: affects cycloheximide protein synthesis inhibition readout, counter-screen | cell reporter, cycloheximide protein synthesis inhibition counterscreen | max response, % | actives 12% (n = 300,000) | AID 2314; in the data active = max response mostly above about 13%, no sharp cut-off; inactive = mostly below about 14%; also: read at 38.3 µM for the half of the compounds with a filed dose; 0% is about no effect
# An asterisk follows results filed as active; i = inactive; ? = inconclusive; · = no result given; [ ] = dose if it differs, or a comment. Unless noted, calls follow the shape of the dose curve; as a rule, active = well fitted inhibition curve with a large enough effect; inconclusive = small, poorly fitted or top-dose-only effect, or another doubt; inactive = no such curve, though single readings can be large or run the other way.
SMILES,Shiga toxin inh,HCV inhibitor,HCMV antiviral,Pf growth 48h,Pf growth 96h,Cycloheximide cs
COCCNC(=O)c1cc2cc3ccc(OC)cc3nc2o1,49.5,8.7%,20.6,7.4%[0.00184 µM],16.0%,41.7*
COc1cccc(NC(=O)CSc2nc3ccccc3c3nc4ccccc4n23)c1,-4.7,?,?,13.1µM*,13.8%,5.0
CC(CCc1ccccc1)NC(=O)c1cc2sccc2n1C (stereo not drawn),36.8,?,16.2,-5.9%,34.0%,20.7*
CCN(CC)c1ccc(Nc2nc(-c3cccnc3)cs2)cc1,117.8*,-27.7%,-9.4,?,?,36.4*
CC(=O)c1sc(NC(=O)c2ccccc2F)nc1C,43.0*,?,7.4,221.4%,304.8%,28.4*
COc1cc(NC(=O)c2nc3cc(C)c(C)cc3n(C)c2=O)cc(OC)c1OC,·,·,-3.8,·,·,·
COc1ccc(/C=C/c2nnc(NC(=O)COc3ccccc3)s2)cc1,27.9,2.0%,25.3,-6.7%,14.5%,-2.4
COc1ccc(OC)c(NC(=O)CCNS(=O)(=O)c2cc(Br)cnc2N)c1,-6.9,-11.6%,-31.7,-3.6%,-5.9%,-3.1
COc1cc(OC)cc(-c2cc3nc(C)c(CCC(=O)Nc4ccc(F)c(Cl)c4)c(C)n3n2)c1,·,·,-61.7*,·,·,·
CCC1CCCCN1C(=O)CSc1nc(N)cc(N)n1 (stereo not drawn),5.5,1.7%,-65.2*,2.0%,-16.7%,2.2
COC(=O)C1=CN(C(C)C)C=C(C(=O)OC)C1c1cc2c(cc1Br)OCO2,-15.7,-12.2%,-18.4,?,3.7µM*,-6.2
COc1ccc2nc(SCC(=O)N3CCCCC3)c(C#N)cc2c1,-3.3,-16.8%,23.3,-4.2%,2.7%,-1.9
Cc1ccc(-n2nc3c(c2NC(=O)/C=C\c2ccc4c(c2)OCO4)CSC3)cc1,-14.2,?,-16.8,-21.6%,13.1µM*,-3.6
CCCCc1ccc(-c2nc(N)n[nH]2)cc1,77.8*,15.3%,56.1,112.5%,4.8%,44.5*
Cc1ccn2c(=O)nc(SCC(=O)Nc3cc(C)on3)nc2c1,·,-5.9%,-6.3,-33.8%,-12.2%,·
Cc1cc(C(=O)c2ccccc2)cc(C)c1O,·,16.3%,54.7,·,·,·
O=C(NCCCN1CCCC1)c1ccc2c(c1)N(Cc1ccccc1)CCS2,10.2,-10.1%,-32.5,?,?,-2.2
CC1Cc2cc(/C(O)=C3\C(=O)C(=O)N(Cc4ccncc4)C3c3ccccc3F)ccc2O1 (stereo not drawn),11.6,16.8%,42.8,-22.5%,?,5.7
Fc1cccc(NC(=S)NCc2ccccc2Cl)c1,19.1,-5.5%,?,?,?,8.3
CNC(=O)/C(C#N)=C/c1c(N2CCN(c3ccccc3)CC2)nc2c(C)cccn2c1=O,21.5,25.3%,-7.6,?,?,-4.8
CCCCn1c(N)c(N(CCOC)C(=O)c2ccc(S(=O)(=O)N3CCCCCC3)cc2)c(=O)[nH]c1=O,·,30.3%,8.2,?,-8.9%,·
Cc1ccc2[nH]c3c(=O)n(CCCN4CCOCC4)cnc3c2c1,33.0,4.2%,-14.1,31.5%,·,10.4
COc1ccc(NC(=O)C2CCCN(C(=O)c3ccc(Cl)cc3)C2)cc1Cl (stereo not drawn),·,?,-72.8*,?,?,·
Cc1ccc(NC(=O)CCCc2nnc3n(C)c(=O)c4sccc4n23)cc1F,·,·,-31.1,·,·,·
COc1ccc(C(CNC(=O)COc2ccc(F)cc2Br)N2CCCC2)cc1 (stereo not drawn),19.0,?,-60.5*,?,-1.3%,-6.0
SMILES,Shiga toxin inh,HCV inhibitor,HCMV antiviral,Pf growth 48h,Pf growth 96h,Cycloheximide cs
Cc1ccc(-n2nc3c(c2NC(=O)/C=C\c2ccc4c(c2)OCO4)CSC3)c(C)c1,-21.1,?,-6.6,?,13.1µM*,-4.1
CC(C)c1ccccc1NC(=O)COC(=O)c1cc([N+](=O)[O-])ccc1N1CCOCC1,·,?,-11.9,?,?,·
Cc1ccc(C(=O)Cn2cnc3ccccc3c2=O)cc1C,104.1*,-10.0%,86.4,12.5%,·,64.2*
CCOCCCn1c(SCC(=O)Nc2cc(C(C)(C)C)nn2-c2ccccc2)nc2ccccc2c1=O,-6.1,-0.2%,-5.8,13.1µM*,?,1.2
O=S(=O)(c1ccc(NC(=S)NN=C(Cc2ccccc2)Cc2ccccc2)cc1)N1CCOCC1,9.3,10µM*,-32.8,-22.7%,?,13.3
Cn1c(C(=O)NCc2ccc3c(c2)OCO3)cc2sccc21,3.7,·,-16.7,·,·,6.5
c1ccc(CSc2nnc(-c3cccnc3)o2)cc1,73.6*,14.3%,-40.0,183.7%,-20.8%,30.9*
Cc1ccc2oc3c(c(=O)c2c1)C(c1cccs1)N(CCCN(C)C)C3=O (stereo not drawn),48.5*,5.1%,·,?,37.2%,38.9*
COc1ccc(S(=O)(=O)N2CCC(c3nnc(-c4ccccc4C)o3)CC2)c(OC)c1,·,·,-33.8,·,·,·
CSCC[C@H](NC(=O)[C@H](CCCNC(=N)N)NC(=O)[C@H](Cc1ccc(O)cc1)NC(=O)[C@@H]1CCCN1C(=O)CNC(=O)[C@H](CCC(=O)O)NC(=O)[C@H](CC(=O)O)NC(=O)[C@H](CCCCN)NC(=O)[C@H](CCCCN)NC(=O)[C@H](CCC(=O)O)NC(=O)[C@H](C)N)C(=O)N[C@@H](CCC(=O)O)C(=O)N[C@@H](Cc1cnc[nH]1)C(=O)N[C@@H](Cc1ccccc1)C(=O)N[C@@H](CCCNC(=N)N)C(=O)N[C@@H](Cc1c[nH]c2ccccc12)C(=O)NCC(=O)N[C@@H](CO)C(=O)N1CCC[C@H]1C(=O)N1CCC[C@H]1C(=O)N[C@@H](CCCCN)C(=O)N[C@@H](CC(=O)O)C(=O)O,-11.6,·,·,·,·,0.8
CCOC(=O)N1CCN(C(=O)c2cccc(N3C(=O)NC4CC3(C)Oc3ccc(Cl)cc34)c2)CC1 (stereo not drawn),-8.9,-14.3%,-71.3*,?,?,-3.4
COC(=O)c1ccc(OC)c(CSc2nnc(-c3ccc(C(C)(C)C)cc3)o2)c1,-10.4,?,24.3,·,0.657µM*,-4.7
CC(Cc1ccccn1)NC(=O)c1ccc(OC2CCN(Cc3ccccn3)CC2)cc1 (stereo not drawn),23.8*,-10.4%,30.5,38.4%,9.28µM*,38.2*
S=c1[nH]nc(-c2ccc(Cl)cc2Cl)n1-c1ccc2c(c1)OCCO2,46.3*,6.6%,4.7,42.5%,14.1%,20.6*
CCOC(=O)Cc1csc(NC(=O)c2sc3nc4cc(C)ccc4cc3c2N)n1,9.6,4.9%,1.9,1.7%,-26.5%,8.3
Cc1nc(CN(C)C(=O)CC2C(=O)NCCN2Cc2ccc(-c3ccccc3)cc2)cs1 (stereo not drawn),25.6*,-16.9%,-8.1,-12.2%,-6.2%,18.2
CSc1ccc(Cc2ccc(Cl)cc2Cl)nn1,38.4,-14.0%,-32.8,32.5%,37.8%,22.2*
Cc1cccc(-n2ccnc2CN2CCN(C(C)C)C(CCO)C2)c1 (stereo not drawn),8.5,-3.4%,21.0,-8.0%,-18.4%,-2.6
O=C(COc1ccccc1)N=C1SC2CS(=O)(=O)CC2N1c1cccc(F)c1 (stereo not drawn),-8.1,-3.3%,-3.5,16.6%,?,5.2
Cc1cc(C)c(NC(=O)C2CSCCS2)c(C)c1 (stereo not drawn),57.1*,12.3%,52.3,61.3%,94.0%,20.2*
O=C1CCCC2=C1C1O[C@](c3ccsc3)(Cc3c1ccc1ccccc31)O2,i,·,·,?,?,14.7*
Cc1cc(C)n2cc(CSc3nnc(SCc4cn5c(C)cc(C)nc5n4)s3)nc2n1,16.3,·,·,0.7%,·,-1.1

# Assay outcomes as filed in PubChem.
